Bioassay records: PubChem BioAssay, National Center for Advancing Translational Sciences (NCATS)
The list is not random: actives were taken first. Their share in the collection is about 1.7%.
Anesthetic bind – qHTS Assay for Identification of Novel General Anesthetics. Ferritin light chain (Equus caballus), P02791. AID 485281, 2010. apoferritin/1-aminoanthracene competitive binding, fluorescence. Potency, µM (doses to about 77.5 µM), inactives show top-dose activity change, negative = displacement, usual class: inhibitors. hit rate 0.074% among 350,000; also: % is scaled to controls: 0 for no effect and ±100 for the full control effect; nearly all actives have a fitted effect of over 20% in size
Target sequence (P02791 2-175 limits assumed): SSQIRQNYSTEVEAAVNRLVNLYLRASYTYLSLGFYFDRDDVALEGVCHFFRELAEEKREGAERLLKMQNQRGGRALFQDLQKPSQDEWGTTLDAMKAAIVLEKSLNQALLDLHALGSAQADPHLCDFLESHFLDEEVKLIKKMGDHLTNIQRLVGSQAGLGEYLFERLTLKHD
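Horse-spleen apoferritin (10 uM) was mixed with 50% saturated 1-aminoanthracene in PBS, exposed to compounds for 10 min at room temperature, and read for fluorescence (ex 380 nm, em 535 nm). Competitive displacement was fitted with a four-parameter Hill equation.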
TrxR1 substrate – qHTS Assay for Substrates of Mammalian Selenoprotein Thioredoxin Reductase 1 (TrxR1): qHTS; Thioredoxin reductase 1, cytoplasmic (Rattus norvegicus), O89049; purified TrxR1 substrate turnover, NADPH consumption readout; Potency, µM (titrated, usually from 114 µM), for inactives: top-dose activity change, negative = substrate turnover; hit rate 0.01% among 390,000; also: % is scaled to controls: 0 for no effect and ±100 for the full control effect; nearly all actives have a fitted effect of over 50% in size
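Rat TrxR1, dispensed at 90 nM, was prereduced with 400 uM NADPH (final) for 5 min at ~22 deg C, then incubated with compound 15 min before 400 uM selenite. A first-read NADPH fluorescence drop versus no-compound background flagged substrates.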
GRP78 ERSR act – qHTS for Inducers of the Endoplasmic Reticulum Stress Response (ERSR) in Human Glioma: qHTS | hit rate 0.02% among 420,000 | AID 602332, 2012 | Potency, µM, for inactives: at the highest dose activation, actives largely listed as activators | U87-MG GRP78 promoter luciferase reporter, 16 h; also: series mostly up to about 76 µM; % of control where 0% means no effect; nearly all actives have a fitted effect of over 35% in size
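Stably transfected U87-MG human glioma cells carrying a GRP78-based luminescent sensor were seeded at 1000 cells/well, pin-dosed with compounds and incubated 16 h. Luciferase reagent was then added, and end-point luminescence was read after 10 min at room temperature.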
ALOX12 inh – Primary qHTS assay for inhibitors of human arachidonate 12S-lipoxygenase (ALOX12): Round 2. Polyunsaturated fatty acid lipoxygenase ALOX12 (Homo sapiens), P18054. purified 12hLO, xylenol orange hydroperoxide absorbance. Potency, µM (top dose mostly 108 µM), inactives show at the highest dose activity change, negative = inhibition, usual class: inhibitors. hit rate 1.1% among 580,000; also: % is scaled to controls: 0 for no effect and ±100 for the full control effect
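Purified human 12hLO (150 nM final) in 25 mM Hepes, 0.01% Triton X-100, pH 7.0 was preincubated 15 min at room temperature with compound. Then 40 uM arachidonic acid was added, 30 min. Hydroperoxide was read by Fe-XO absorbance ratio 573/405 nm.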
TrxR1 inh – qHTS Assay for Inhibitors of Mammalian Selenoprotein Thioredoxin Reductase 1 (TrxR1): qHTS; Thioredoxin reductase 1, cytoplasmic (Rattus norvegicus), O89049; recombinant rTrxR1, NADPH fluorescence consumption, selenite substrate; Potency, µM (doses to about 114 µM), inactives show at the top dose activity change, negative = inhibition, usual class: inhibitors; hit rate 1% among 390,000; AID 588453, 2011; also: % is scaled to controls: 0 for no effect and ±100 for the full control effect; nearly all actives have a fitted effect of over 65% in size
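Rat TrxR1 (90 nM in the dispensed reagent) was pre-reduced with 400 uM NADPH for 5 min at room temperature, then incubated with compound for 15 min. After 400 uM selenite was added, NADPH fluorescence (Ex 340/Em 450 nm) was followed for 8 min.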
IDH1 R132H inh – qHTS for Inhibitors of mutant isocitrate dehydrogenase 1 (IDH1): qHTS; Isocitrate dehydrogenase [NADP] cytoplasmic (Homo sapiens), O75874; hit rate 0.093% among 390,000; Potency, µM (top dose mostly 76.6 µM), inactives show at the top dose activity change, negative = inhibition, most hits filed as inhibitors; IDH1-R132H enzyme, NADPH consumption, diaphorase/resazurin fluorescence; also: % is scaled to controls: 0 for no effect and ±100 for the full control effect; nearly all actives have a fitted effect of over 65% in size
Target sequence (O75874 whole entry R132H, stated change not applied): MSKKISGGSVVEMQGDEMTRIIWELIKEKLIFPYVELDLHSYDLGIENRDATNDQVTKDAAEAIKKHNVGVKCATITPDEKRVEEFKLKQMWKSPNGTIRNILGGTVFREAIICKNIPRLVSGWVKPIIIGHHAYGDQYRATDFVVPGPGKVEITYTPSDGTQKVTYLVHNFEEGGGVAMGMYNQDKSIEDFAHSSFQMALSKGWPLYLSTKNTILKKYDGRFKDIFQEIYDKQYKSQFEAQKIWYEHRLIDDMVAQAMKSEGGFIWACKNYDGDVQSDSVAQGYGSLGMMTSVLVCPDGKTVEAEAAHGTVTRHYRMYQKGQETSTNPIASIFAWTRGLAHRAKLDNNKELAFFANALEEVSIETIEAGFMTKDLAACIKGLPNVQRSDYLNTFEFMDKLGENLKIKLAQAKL
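IDH1-R132H (0.5 ug/mL) preincubated 30 min with compound, then NADPH (0.016 mM) and alpha-KG (2 mM) added; 80 min at RT, pH 7.5. Remaining NADPH coupled via diaphorase/resazurin to fluorescence (540/590 nm); concentration-response curves normalized to no-enzyme control.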
* hit, by the source's call; ? = inconclusive; . = not tested or not shown; ! = a repeat was not active; [ ] = another dose, or the depositor's remark. Calls follow the shape of the dose curve; as a rule, active = well fitted curve in the direction sought with a large enough effect; inconclusive = small, poorly fitted or top-dose-only effect, or another doubt; inactive = no such curve, though single readings can be large; an effect the other way counts as inactive or inconclusive. Potency is read from the fitted curve at half-maximal effect.

SMILES | Anesthetic bind | TrxR1 substrate | GRP78 ERSR act | ALOX12 inh | TrxR1 inh | IDH1 R132H inh
Cc1ccc(-c2cc(C(=O)N3CC(C)OC(C)C3)c3ccccc3n2)o1 (centres undefined) | . | 353% | 2% | ? | 8% | 3%
Oc1ccc(Cl)c2cccnc12 | -5% | -11% | -4% | 4.5µM*! | -15% | 3%
COc1cc(CNCCNC(=O)c2nonc2N)ccc1OCc1ccc(Cl)cc1 | 13µM* | 3%[57.1 µM] | -2% | ? | 8%[57.1 µM] | 0%
CCCCCCCCCCCCOC(=O)N1CCN(/[N+]([O-])=N/Oc2ccc([N+](=O)[O-])cc2[N+](C)=O)CC1 | . | -7%[0.457 µM] | 1% | . | 50µM* | .
O=C(COC(=O)/C=C/c1ccccc1)NCc1cccs1 | . | 4% | -1% | -14% | 30% | 3%
O=C(CSc1nc2scc(-c3ccco3)c2c(=O)n1-c1ccccc1)NCC1CCCO1 (centres undefined) | -5% | -5% | -1% | -24% | 45µM* | 3%
COc1ccccc1-c1cc(C(F)(F)F)nc(S(C)(=O)=O)n1 | -3% | 5% | -15% | 0% | 35µM* | 3%
O=C(NC[C@H]1OC[C@@H](NC2CCC(F)(F)CC2)[C@@H]1O)c1cccs1 | . | . | . | 49%[176 µM] | . | .
O=C1CC2(CCCCC2)CC(=O)N1CCc1ccccc1 | . | -5%[2.29 µM] | 6% | 2% | -8%[2.29 µM] | 3%
CO[C@H]1C(=O)N(C(C)C)[C@H]1C1CCN(C(=O)C(C)C)CC1 | . | . | . | 67% | . | .
O=C(CSc1nc2cc([N+](=O)[O-])ccc2o1)Nc1ccc(Cl)cc1 | . | . | . | 22µM* | . | .
O=c1c(-c2cccs2)nc2ccccc2n1C(c1ccccn1)c1nc2ccccc2[nH]1 (centres undefined) | . | . | . | 40µM* | . | .
C=CCn1c(C)cc(-c2csc(N)n2)c1C | ? | 3% | -1% | ? | -15% | 1%
C=CCNC(=O)NC(=O)CN(C)Cc1cccc(C#N)c1 | . | . | . | -2% | . | .
Cc1noc(-c2ccc(OC3CN(C(=O)CCCc4ccccc4)C3)cc2)n1 | . | . | . | 26% | . | .
Cc1cncc(-c2ccccc2OCCN(C)C)c1 | . | . | . | 11% | . | .
O=C(CSc1nnc(-c2cccnc2)n1C1CCCCC1)NC1CCCCC1 | -9% | 0% | -3% | -17% | 19% | -2%
CCOc1ccccc1C(=O)Nc1cc2c(cc1N1CCCC1)n(CC)c(=O)n2CC | -10% | -10% | -9% | ? | -17% | 46µM*
Cc1[nH]c2ccccc2c1C(c1ccccn1)c1c(C)[nH]c2ccccc12 | -7% | -2% | -6% | ? | 40µM* | 6%
O=C(OCC(=O)N1CCN(C(=O)c2ccco2)CC1)c1cc(-c2ccco2)nc2ccccc12 | 7% | 77% | -1% | 4.5µM* | ? | 2%
CC(C)CSC1=NSC2=NC(=O)/C(=C\c3coc4ccccc4c3=O)C(=N)N12 | ? | 3% | 2% | 28µM* | ? | -19%
CC(C)S(=O)(=O)c1oc(-c2ccc(F)cc2)nc1S(=O)(=O)c1ccccc1 | -17% | 11% | -11% | -7% | 0.32µM* | 17%
S=C(NCCSc1ccc(Cl)cc1)NCCc1ccccc1 | . | . | . | 40µM* | . | .
COc1cccc(C2=C(C(C)=O)Sc3nncn3N2C(C)=O)c1 | 6% | 1%[57.1 µM] | 0% | 3% | -28%[57.1 µM] | ?
CCCN1CCc2c(sc(NC(=O)CCS(=O)(=O)c3ccccc3)c2C(=O)OC)C1 | -16% | 0% | -6% | 0% | 50µM* | 3%
